This note sets out measurements from PubChem BioAssay (Tox21).

Unmarked numbers belong to inactive results. Results filed as inconclusive are left out. Calls of active or inactive are those of the source. Unless noted, the call rests on the fitted dose curve; in most records, active means well fitted curve in the direction sought with a large enough effect in the repeat runs; inconclusive means weak or mixed curves; inactive means no such curve, though single readings can be large; an effect the other way counts as inactive or inconclusive.

Assay [1] in a line: qHTS assay for small molecule agonists of the p53 signaling pathway (AID 651631; calls by dose curve; further: nearly all actives have a fitted effect of over 15% in size; further: potency means the concentration at half of the fitted maximal effect). The essentials: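 HCT-116 p53RE-bla reporter line, 16 h compound treatment at 37 °C, then fluorescence after 2 h with B/G FRET substrate.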
(In general: In qHTS, concentration-response curves come from the screen itself.)

The nature of assay [2]: qHTS assay for small molecules that induce genotoxicity in human embryonic kidney cells expressing luciferase-tagged ATAD5 (AID 651632). Further: nearly all actives have a fitted effect of over 15% in size. Further: potency means the concentration at half of the fitted maximal effect. The essentials: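 Concentration-response screen for ATAD5 upregulation in HEK293T luciferase reporter cells; 16 hr treatment at 37C, then luminescence after 30 min with Amplite at room temperature.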
Assay [3] in a line: qHTS assay for small molecule agonists of the p53 signaling pathway - cell viability (AID 651633; calls by dose curve;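 further: p53RE-bla HCT reporter cells with a stable beta-lactamase p53 reporter; series mostly up to about 83 µM; nearly all actives have a fitted effect of over 30% in size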). The essentials: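 p53RE-bla cells were treated with compound for 16 hours at 37 C. Cytotoxicity was then measured as CellTiter-Glo luminescence after 30 min at room temperature.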
The nature of assay [4]: qHTS assay for small molecules that induce genotoxicity in human embryonic kidney cells expressing luciferase-tagged ATAD5 - cell viability (AID 651634; calls by dose curve; further: nearly all actives have a fitted effect of over 25% in size; further: potency means the concentration at half of the fitted maximal effect). The essentials:
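15.5 hr compound or vehicle exposure of HEK293T cells expressing luciferase-tagged ATAD5 at 37C; live-cell protease activity is read by fluorescence after 30 min of CellTiter-Fluor.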

The nature of assay [5]: qHTS assay for small molecule disruptors of the mitochondrial membrane potential - cell viability (AID 720634; calls by dose curve;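 further: human HepG2 liver cancer cells; series mostly up to about 83 µM; nearly all actives have a fitted effect of over 20% in size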). The essentials: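 In this qHTS format, HepG2 cells plated overnight were pinned with compound, incubated 1 hr, and assayed for ATP luminescence with CellTiter-Glo after m-MPI dye addition.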
Assay [6] in a line: qHTS assay for small molecule disruptors of the mitochondrial membrane potential (AID 720635). Further: potency means the concentration at half of the fitted maximal effect. The method in brief: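 HepG2 cells exposed to compound 1 hr at 37C, then Mito-MPS dye 30 min. Ratio read of aggregate (540/590 nm) versus monomer (490/535 nm) fluorescence.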
Assay [7] can be described thus: qHTS assay to test for compound auto fluorescence at 590 nm (red) in HepG2 cells (AID 720674). The method in brief: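 Seeding: 2,000 HepG2 cells/well, MEM/10% FBS, overnight 37 C. Dosing: compound vs DMSO. Incubation: 1 hr, 37 C, 5% CO2. Read: fluorescence 540 ex/590 em, Rose Bengal sodium as red reference.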
The nature of assay [8]: qHTS assay to test for compound auto fluorescence at 535 nm (green) in HepG2 cells (AID 720675).
Assay [9] can be described thus: qHTS assay to test for compound auto fluorescence at 590 nm (red) in HEK293 cells (AID 720679). The method in brief: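 HEK293 cells (2,000/well, 10% dialyzed FBS) attached 4-5 hr, then dosed with compound or DMSO and incubated overnight at 37C, 5% CO2. Red fluorescence read at 540/590 nm, Rose Bengal sodium as reference fluorophore.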
Assay [10] is described as follows: qHTS assay to test for compound auto fluorescence at 535 nm (green) in HEK293 cells (AID 720680).
Assay [11] can be described thus: qHTS assay to test for compound auto fluorescence at 460 nm (blue) in HEK293 cell free culture (AID 720681). The essentials:
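Compounds were added to cell-free DMEM with 10% FBS and fluorescence read directly. The blue channel used 405 nm excitation and 460 nm emission, with triamterene as the reference fluorophore.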

A short description of assay [12]: qHTS assay to test for compound auto fluorescence at 535 nm (green) in HEK293 cell free culture (AID 720682). The method in brief:
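Steps: dispense DMEM/10% FBS into empty wells; pin in compound or DMSO; measure fluorescence at 485/535 nm. Values are fluorescein equivalents.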

Assay [13] can be described thus: qHTS assay to test for compound auto fluorescence at 590 nm (red) in HEK293 cell free culture (AID 720683). The essentials:
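Cell-free wells of DMEM with 10% FBS received compound, and intrinsic fluorescence was read at excitation/emission 540/590 nm. Values expressed as equivalence to Rose Bengal sodium.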

Assay [14] in a line: qHTS assay to test for compound auto fluorescence at 590 nm (red) in HepG2 cell free culture (AID 720684). The essentials:
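Rose Bengal sodium served as the reference for red signal. Test compounds were dispensed into serum-containing MEM (10% FBS) without cells, and plates were read at 540/590 nm.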

Assay [15] is described as follows: qHTS assay to test for compound auto fluorescence at 535 nm (green) in HepG2 cell free culture (AID 720686).
The nature of assay [16]: qHTS assay to test for compound auto fluorescence at 460 nm (blue) in HepG2 cells (AID 720687). The essentials: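 HepG2 cells in MEM with 10% FBS, attached overnight at 37 C, were exposed to compound or DMSO for 1 hr at 37 C, 5% CO2. Blue fluorescence was read at 405/460 nm, with triamterene as reference fluorophore.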
For assay [17], the target named is Glucocorticoid receptor (Homo sapiens) (UniProt P04150). In words: qHTS assay to identify small molecule agonists of the glucocorticoid receptor (GR) signaling pathway (AID 720691; active means well fitted activation curve with a large enough effect in the signal ratio in the repeat runs, not every such curve was filed as active; the % refers to the signal ratio). The method in brief: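 Measures GR pathway activation through a GRE-beta-lactamase reporter stably integrated in HeLa cells, with 18 h compound treatment at 37 C and fluorescence detection using a FRET substrate.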
Chain of Glucocorticoid receptor (Homo sapiens) (P04150 whole entry, looked up): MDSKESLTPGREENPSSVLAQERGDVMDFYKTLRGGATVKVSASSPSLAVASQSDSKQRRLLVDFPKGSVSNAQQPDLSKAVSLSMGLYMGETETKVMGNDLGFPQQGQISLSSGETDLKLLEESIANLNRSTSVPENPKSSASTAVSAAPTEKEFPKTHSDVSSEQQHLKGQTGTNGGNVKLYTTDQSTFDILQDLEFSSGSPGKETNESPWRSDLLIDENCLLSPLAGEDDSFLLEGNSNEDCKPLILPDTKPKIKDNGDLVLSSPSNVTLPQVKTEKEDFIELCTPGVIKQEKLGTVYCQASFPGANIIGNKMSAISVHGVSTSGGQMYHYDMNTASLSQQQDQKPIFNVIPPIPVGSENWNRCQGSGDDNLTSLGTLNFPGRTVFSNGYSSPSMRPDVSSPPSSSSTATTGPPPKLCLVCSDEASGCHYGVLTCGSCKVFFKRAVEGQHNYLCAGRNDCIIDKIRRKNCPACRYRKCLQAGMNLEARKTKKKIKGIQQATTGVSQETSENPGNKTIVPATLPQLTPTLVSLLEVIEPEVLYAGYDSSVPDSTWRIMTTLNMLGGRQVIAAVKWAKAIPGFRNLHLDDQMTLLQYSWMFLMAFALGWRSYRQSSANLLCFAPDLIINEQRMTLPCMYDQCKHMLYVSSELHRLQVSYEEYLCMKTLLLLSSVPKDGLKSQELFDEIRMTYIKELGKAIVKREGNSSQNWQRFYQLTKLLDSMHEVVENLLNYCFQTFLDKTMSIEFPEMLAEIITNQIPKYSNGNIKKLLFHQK

Assay [18] shares this target. The assay is described as follows: qHTS assay to identify small molecule antagonists of the glucocorticoid receptor (GR) signaling pathway (AID 720692; active means well fitted inhibition curve with a large enough effect in the signal ratio in the repeat runs, not every such curve was filed as active; the % refers to the signal ratio). The method in brief:
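Tox21 10K library screened in concentration-response for blockade of dexamethasone (5 nM final)-induced GRE-bla reporter activity in HeLa cells; 18 h treatment, fluorescence read.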

A short description of assay [19]: qHTS assay to test for compound auto fluorescence at 460 nm (blue) in HEK293 cells (AID 720678). The method in brief:
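HEK293 cells (2,000/well, medium with 10% dialyzed FBS) attached 4-5 hr, then exposed to compound overnight at 37C, 5% CO2. Blue fluorescence read at 405/460 nm, with triamterene as reference fluorophore.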

Assay [20] is described as follows: qHTS assay to test for compound auto fluorescence at 460 nm (blue) in HepG2 cell free culture (AID 720685). The essentials:
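Cell-free plates of MEM plus 10% FBS received 23 nL compound or DMSO vehicle; blue-channel (405/460 nm) intensity scored against triamterene as reference fluorophore.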

Take `CCCCCCCCCI`: the Potency result in assay [1], in assay [2], in assay [3], in [4], in assay [5] and in [6] was “inactive” in each case. For the same compound, the Potency result in assay [11], in [16], in assay [17] and in assay [18] was “inactive” in each case. In addition, the compound was called inactive in assay [7], in assay [8], in assay [9], in [10], in assay [12] and in assay [13]. The compound was classed as inactive in assay [14] and in [15].

In the case of `CCCC(=O)C(=O)O`, the Potency entry in assay [1], in assay [2], in [3], in assay [4], in [5] and in assay [6] was “inactive” throughout. Besides, the Potency entry in assay [19], in [11], in assay [20], in [16], in [17] and in assay [18] was “inactive” in each case. In addition, the call in assay [7], in [8], in assay [9], in assay [10], in [12] and in assay [13] was inactive. The call in assay [14] and in assay [15] was inactive.

For `CC1(C)S[C@@H]2[C@H](NC(=O)C(c3ccccc3)S(=O)(=O)O)C(=O)N2[C@H]1C(=O)O` (stereo partly specified), the Potency entry in assay [1], in assay [2], in [3], in assay [4], in assay [5] and in assay [6] was “inactive” in each case. Also, the Potency result in assay [19], in assay [11], in [20], in [16], in [17] and in assay [18] was “inactive” each time. The result in assay [8], in assay [9], in assay [10], in [12], in [13] and in assay [14] was inactive. Also, the compound was classed as inactive in [15].

For `CCC1CO1` (stereo unspecified), the Potency entry in assay [1], in [2], in assay [3], in assay [4], in assay [5] and in assay [6] was “inactive” each time. In addition, the Potency result in assay [19], in assay [11], in assay [20], in assay [16], in [17] and in [18] was “inactive” throughout. Also, the outcome in [7], in [8], in [9], in assay [12], in assay [13] and in assay [14] was inactive. In addition, the compound was called inactive in assay [15].

Turning to `CCCCCCCC/C=C\CCCCCCCCCCCC(=O)O`, the Potency entry in assay [1], in assay [2], in [3], in assay [4], in assay [5] and in assay [6] was “inactive” in each case. The Potency entry in assay [19], in assay [11], in [20] and in assay [16] was “inactive” in each case. The compound was classed as inactive in assay [7], in [8], in assay [9], in assay [12], in [13] and in [14]. Moreover, the result in assay [15] was inactive.

As for `CC[C@]1(O)C[C@H]2CN(CCc3c([nH]c4ccccc34)[C@@](C(=O)OC)(c3cc4c(cc3OC)N(C=O)[C@H]3[C@@](O)(C(=O)OC)[C@H](OC(C)=O)[C@]5(CC)C=CCN6CC[C@]43[C@@H]65)C2)C1`, the Potency in [1] is 0.0084 µM (active); in assay [2], 0.75 µM (active); in [4], 0.0473 µM (active); in assay [6], 3.76 µM (active). Also, the Potency entry in [3], in assay [5], in assay [19], in assay [11], in [16] and in assay [17] was “inactive” each time. The compound was classed as inactive in [7], in assay [8], in [9], in [10], in assay [12] and in assay [13]. Besides, the call in assay [14] and in assay [15] was inactive.
